High-throughput results deposited in PubChem BioAssay by The Scripps Research Institute Molecular Screening Center.
FBW7 activator: FBW7 E3 ligase activators, primary screen, biochemical, AlphaScreen, human; AlphaScreen FBW7–phospho-cyclin E peptide binding, activator screen; normalized activity (activation), % at 26.1 µM; hit rate 0.13% among 650,000; in the data active = normalized activity above about 1.9%;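 note: purified mutant Fbw7 with reduced substrate affinity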
Target sequence (Q969H0 whole entry, looked up): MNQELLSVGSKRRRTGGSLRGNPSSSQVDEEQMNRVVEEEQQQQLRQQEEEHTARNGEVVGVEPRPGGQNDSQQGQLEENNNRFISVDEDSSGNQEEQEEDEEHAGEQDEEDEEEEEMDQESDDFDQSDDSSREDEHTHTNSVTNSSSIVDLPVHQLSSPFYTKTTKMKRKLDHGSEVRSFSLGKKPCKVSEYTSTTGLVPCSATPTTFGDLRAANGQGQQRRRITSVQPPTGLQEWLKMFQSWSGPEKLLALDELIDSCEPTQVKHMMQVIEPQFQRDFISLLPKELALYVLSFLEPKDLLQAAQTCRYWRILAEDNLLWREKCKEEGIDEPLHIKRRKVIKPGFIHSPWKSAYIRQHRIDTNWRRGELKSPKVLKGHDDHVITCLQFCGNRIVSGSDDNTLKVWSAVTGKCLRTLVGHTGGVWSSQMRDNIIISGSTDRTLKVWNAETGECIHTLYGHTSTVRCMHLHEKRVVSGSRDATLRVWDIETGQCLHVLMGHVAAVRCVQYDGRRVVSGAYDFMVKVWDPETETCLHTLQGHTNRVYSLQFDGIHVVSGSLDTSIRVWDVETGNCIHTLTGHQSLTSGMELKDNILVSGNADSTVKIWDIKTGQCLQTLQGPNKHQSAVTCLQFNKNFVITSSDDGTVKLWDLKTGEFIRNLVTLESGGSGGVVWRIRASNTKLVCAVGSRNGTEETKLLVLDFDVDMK
GPR151 ag: activators of human GPR151, primary screen, cell-based, PathHunter beta-arrestin, luminescence. G-protein coupled receptor 151 (Homo sapiens), Q8TDV0. PathHunter beta-arrestin GPR151 cells. activation, % at 11.2 µM. hit rate 1% among 650,000; in the data active = activation above about 4.9%;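 note: 0% = median of compound wells and 100% = cells with positive control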
MITF primary: MITF inhibitors, primary screen, biochemical, AlphaScreen, human; inhibition, % at 2.6 µM; AlphaScreen MITF homodimerization, bead proximity signal; hit rate 0.91% among 650,000; in the data active = inhibition above about 50%;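 note: 0% = vehicle wells with protein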
TEAD-YAP inh: TEAD-YAP interaction inhibition, primary screen, TEAD-YAP interaction inhibitor project, luminescence, HEK-TIYL cells. TEAD-Gal4/YAP UAS-luciferase luminescence. inhibition, % at 9.12 µM. hit rate 1.4% among 640,000. AID 1259422, 2018; in the data active = inhibition above about 32%;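 note: 0% = median of test compound wells and 100% = reference inhibitor wells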
Numbers without * were called inactive. This is a sample that favours compounds with a hit; in the whole collection about 3.5% have one here.

SMILES	FBW7 activator	GPR151 ag	MITF primary	TEAD-YAP inh
COc1ccc(CC(=O)N/N=C(\C)c2ccc(C)o2)cc1	-0.1	4.5	7.8	3.7
O=C(Nc1ccc(-c2cscn2)cc1)C1CCCN(C(=O)CCc2cnccn2)C1 (centres undefined)	-0.2	-2.2	4.4	-9.4
CC1(C)Cc2c(c(N3CCOCC3)nc3snc(N)c23)CO1	0.0	0.6	7.0	35.9*
COc1ccc(N(C(C)C(=O)N2CCN(Cc3ccccc3)CC2)S(C)(=O)=O)cc1 (centres undefined)	0.1	-1.0	8.4	1.2
CC(C)(C)c1ccc(-c2nc3cc(NC(=S)NC(=O)c4ccco4)ccc3o2)cc1	1.0	4.7	12.7	43.4*
O=C(N/N=C/c1c(O)ccc2ccccc12)c1ccc[n+](CCO)c1	-0.9	0.6	89.5*	-5.3
CCC(=O)Nc1ccc(S(=O)(=O)N2CCN(c3ccccc3)CC2)cc1	0.2	-1.1	-10.0	1.3
COC(=O)c1ccc([C@@H]2Nc3ccc(C(C)=O)cc3[C@@H]3C=CC[C@@H]32)cc1	-0.2	-1.1	10.7	-28.8
O=C(Nc1ccc(N2CCOCC2)cc1)C1CCN(c2ccc(Nc3ccc4ncccc4c3)nn2)CC1	-0.4	2.9	36.9	39.6*
CC(=O)c1ccc(NC(=O)Nc2cccc(C(=O)O)c2)cc1	0.0	4.0	-1.3	51.3*
CCOc1cccc2cc(-c3csc(Nc4ccccc4Cl)n3)c(=O)oc12	0.1	2.0	-0.2	6.7
C=CCOc1cccc(/C=C2\C(=O)N(CCc3ccc(OC)c(OC)c3)C(C)=C2C(=O)OC)c1	-0.1	0.1	60.7*	-12.7
COC(=O)c1ccc(OCCOCCOc2cccc3ccc(C)nc23)cc1	0.1	-0.9	6.5	2.2
COc1ccc(OC)c(NC(=O)CNC(=O)c2nn(-c3ccc(OC)c(OC)c3)c(=O)c3ccccc23)c1	-0.1	0.1	-9.9	39.4*
O=C(COc1ccccc1)N1c2ccccc2Sc2ccccc21	0.1	0.1	-7.9	61.7*
O=C1c2cccc3c(Oc4ccccc4[N+](=O)[O-])ccc(c23)C(=O)N1n1cnnc1	-0.1	-0.7	5.2	35.6*
CCOc1ccc(NC(=O)CC2S/C(=N\N=C3/C=C(C)CC(C)(C)C3)NC2=O)cc1 (centres undefined)	0.0	2.3	14.7	7.2
CCN(CC)c1ccc(/C=C2\SC(=S)N(CCCC(=O)O)C2=O)cc1	0.2	-0.7	24.1	92.5*
CNc1cc(NCc2cc(OC)c(OC)c(OC)c2)ncn1	-0.2	-0.3	1.0	-1.8
Cc1ccc(C(=O)/C=C/Nc2ccccc2C(N)=O)cc1	0.0	-5.1	-2.6	55.6*
O=C(NCCC1=CCCCC1)C1CC12CCN(Cc1ccsc1)CC2 (centres undefined)	0.0	-1.0	-17.4	-4.2
CN1CCN(CCCNc2ccnc3cc4ccccc4cc23)CC1	-0.1	-1.2	8.3	75.0*
COc1ccc(S(=O)(=O)Nc2ccc(-c3nc4cccnc4s3)cc2)cc1	0.1	-0.5	1.7	-20.6
N#C/C(c1nnc2n1CCCCC2)=c1\s/c(=C\c2ccncc2)c(=O)n1-c1ccccc1	-0.2	1.3	-8.3	-13.0
Cc1oc(-c2cccs2)nc1CSCC(=O)N1CCCC1	0.0	-0.1	-5.5	2.5
SMILES	FBW7 activator	GPR151 ag	MITF primary	TEAD-YAP inh
Cc1cc(=O)oc2c1ccc1oc(C(=O)c3ccccc3)c(C)c12	0.1	-0.3	10.7	48.6*
CC(=O)Nc1ccc(Nc2nc(-c3cccc(N)c3)nc3c2ncn3-c2ccsc2)cc1	0.0	3.0	-1.7	42.8*
COc1cccc(N2C[C@@H]3C[C@@H](c4cnn(-c5ccccc5)c4)N4CCC[C@@]34C2=O)c1	0.0	1.0	-2.4	36.9*
CCOC(=O)c1c(/N=c2\oc3c(OC)cccc3cc2C(=O)Nc2ccc(OC)cc2)sc2c1CCCC2	0.1	1.8	-11.9	36.2*
O=C(NNC(=O)C1c2ccccc2Oc2ccccc21)Nc1ccc2c(c1)OCO2	0.0	2.1	-10.3	61.1*
NC(=O)/C=C/C(=O)Nc1cccc(C(F)(F)F)c1	0.1	0.0	11.1	43.3*
c1ccc(-n2cnc3c(NC4CC4)nc(Nc4cccnc4)nc32)cc1	0.0	-2.0	4.7	41.8*
COc1ccc(CC2(C)OC(c3ccncc3)=NN2C(C)=O)cc1 (centres undefined)	0.1	0.7	4.4	9.8
COc1ccccc1NC(=O)CSc1nc2cc3c(cc2c(=O)n1CCCC(=O)NCc1ccc2c(c1)OCO2)OCO3	-0.1	-0.3	-11.0	1.2
CCOc1ccc2nc(SC3CC(=O)N(c4ccccc4C(F)(F)F)C3=O)sc2c1 (centres undefined)	-0.1	2.5	1.0	-30.4
COc1cccc(/C=C(/C#N)c2nc(C3CC3)cs2)c1	3.5*	-0.8	-1.0	-56.0
OCCC1CCCCN1c1ccnc2c(-c3cccc(Cl)c3)cnn12 (centres undefined)	-0.5	0.1	-6.6	90.2*
c1ccc(-n2cnc3c(NC4CC4)nc(Nc4ccc(-n5ccnc5)cc4)nc32)cc1	-0.3	0.6	-0.2	41.1*
COc1cc2nc(NCc3ccc4c(c3)OCO4)nc(Nc3ccccc3)c2cc1OC	-0.1	4.1	6.5	1.4
CCOc1ccc(CN2CCN(Cc3ccc(C#CCCO)cc3)CC2CCO)cc1 (centres undefined)	-0.2	-0.2	6.0	-10.8
COc1ccc(-n2cnnc2SCC2NS(=O)(=O)N=C3CCCCCN32)cc1 (centres undefined)	0.1	1.2	-5.1	6.1
Cn1nnnc1SCC(=O)c1cccc([N+](=O)[O-])c1	0.1	-0.2	-1.0	7.2
COc1ccc2c(C)nc(N3CCC(NCCCOC(C)C)CC3)nc2c1	0.2	-1.3	14.9	-2.4
Cc1cccc2ccc(/C=C/c3ccc(N(C)C)cc3)[n+](C)c12	-0.6	1.0	26.9	92.8*
COCCCNC(=O)COc1ccc(Cl)c(C)c1	0.2	0.2	-8.1	-14.9
O=C(CSc1cn(CCNC(=O)c2ccc(F)cc2)c2ccccc12)NCC1CCCO1 (centres undefined)	-0.1	-0.6	5.9	10.2
O=C(CCN1C(=O)c2cccc3cccc(c23)C1=O)OC/C=C/c1ccccc1	-0.1	1.3	-2.4	1.7
CCOC(=O)C1=NN(C(=O)Cc2ccccc2)C(O)(C(C)(C)C)C1 (centres undefined)	0.3	0.1	-5.8	12.9
CC1(C)Cc2ccccc2/C(=C/C(=O)Nc2ccc(Cl)cc2)N1	0.1	-0.9	5.4	-1.9
O=C(NCCOc1ccccc1)c1csc(Nc2ccc(-n3ccnc3)cc2)n1	0.0	2.3	15.1	44.5*
CN(C)CCN(Cc1ccccc1)Cc1ccc(O)cc1	0.1	-0.8	32.5	-1.0
COC1C(O)CC(OC2CC(Oc3cc4cc5c(c(O)c4c(O)c3C)C(=O)[C@@H](OC3CC(OC4CC(OC6CC(C)(O)C(C)C(C)O6)C(O)C(C)O4)C(O)C(C)O3)[C@H]([C@H](OC)C(=O)[C@@H](O)[C@@H](C)O)C5)OC(C)C2OC(C)=O)OC1C (some centres undefined)	-0.4	-1.5	2.7	95.7*
COc1cc(OC)cc(C(=O)NCCn2c(C)cc3ccccc32)c1	-0.4	0.6	14.7	-16.6
